# From PubChem BioAssay (NCI)
# About 83,000 compounds went through this panel and 20% of them were active in at least one assay; those are over-represented in the sample as a whole.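 Results are percent growth after 48 hours of single-concentration exposure. 100 means growth as in untreated cells, lower positive values show inhibition; negative values down to -100 show cell death.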 Values without a mark were called inactive. Calls of active or inactive are those of the source. The calls were made as follows: active = growth percent below 10; inactive = the rest.
# What was measured:
# Assay in all cases: NCI-60 one-dose screen, 48 h (100 = growth as untreated, 0 = no growth, -100 = all killed)
# [1] = test system: SN12C renal; conditions: 10 µM unless noted
# [2] = test system: UO-31 renal; conditions: 10 µM unless noted
# [3] = test system: TK-10 renal; conditions: 10 µM unless noted
# [4] = test system: ACHN renal; conditions: 10 µM unless noted
# [5] = test system: A498 renal; conditions: 10 µM unless noted
# [6] = test system: CCRF-CEM leukemia; conditions: 10 µM unless noted
# [7] = test system: OVCAR-8 ovarian; conditions: 10 µM unless noted
# [8] = test system: OVCAR-5 ovarian; conditions: 10 µM unless noted
# [9] = test system: OVCAR-4 ovarian; conditions: 10 µM unless noted
# [10] = test system: SK-OV-3 ovarian; conditions: 10 µM unless noted
# [11] = test system: IGROV1 ovarian; conditions: 10 µM unless noted
# [12] = test system: OVCAR-3 ovarian; conditions: 10 µM unless noted
# [13] = test system: HS 578T breast; conditions: 10 µM
# [14] = test system: NCI/ADR-RES ovarian; conditions: 10 µM unless noted
# [15] = test system: MOLT-4 leukemia; conditions: 10 µM unless noted
# [16] = test system: SR leukemia; conditions: 10 µM unless noted
# [17] = test system: RPMI-8226 leukemia; conditions: 10 µM unless noted
# [18] = test system: CAKI-1 renal; conditions: 10 µM unless noted
Structure (SMILES),growth [1],growth [2],growth [3],growth [4],growth [5],growth [6],growth [7],growth [8],growth [9],growth [10],growth [11],growth [12],growth [13],growth [14],growth [15],growth [16],growth [17],growth [18]
COc1cc(/C=C/c2ccc3c(Br)cc(Br)c(O)c3n2)ccc1O,52.8%,0.12% (active),30.3%,22%,-4.9% (active),-24.5% (active),17.5%,63.2%,17.4%,58.2%,-44.8% (active),1.97% (active),3.67% (active),6.88% (active),,,,
CCCCN(CCCC)CCCN=c1nc2c(c(N)n1-c1ccccc1)c(=S)n(-c1ccccc1)c(=S)n2-c1ccccc1,-99.2% (active),-80.9% (active),-89.6% (active),-95.8% (active),-100% (active),-78.4% (active),-36.1% (active),-60.2% (active),-82% (active),-86.5% (active),-70.9% (active),-100% (active),-64.6% (active),-71.1% (active),-55.8% (active),-65.2% (active),-53.4% (active),
CC(=O)c1c(C)nc(-c2cc(C)cc(Cl)c2)nc1-c1cccc(Oc2ccccc2)c1,,85.2%,93.6%,99.6%,41.3%,32.5%,91.8%,107%,85.1%,84%,77.7%,38.6%,59.8%,25.1%,27.9%,10.1%,46.4%,68.2%
Cc1cc(C)c2c(NC(=O)Nc3ccc(Cl)c(Cl)c3)n[nH]c2n1,103%,90.2%,112%,109%,101%,102%,110%,101%,93.2%,100%,111%,113%,114%,102%,,96.6%,100%,91.6%
Nc1ncnc2c1N=C(c1ccc(F)cc1)CC(c1sc(Cl)nc1Cl)N2 (stereo unspecified),81.3%,63.2%,93.2%,95.5%,68.9%,29.1%,87.4%,99.6%,97.9%,95.7%,93.5%,101%,92.5%,,,,76.5%,98%
Cc1ccc(NC(=O)c2[nH]c(SCCN(C)C)nc2-c2ccc(F)cc2)cc1C#Cc1cnc2cccnn12,87.3%,-77.2% (active),105%,-88% (active),102%,,-12.2% (active),11.6%,-59.2% (active),98.5%,78.6%,102%,88.3%,11.1%,55.1%,-35.9% (active),-6.17% (active),
O=[N+]([O-])c1cc(F)c2cccnc2c1O,93.5%,73.6%,152%,89.4%,,120%,88.8%,105%,102%,97.4%,3.74% (active),111%,105%,92.9%,,,,
CCCOC(=O)C1c2cc3c(cc2CC(C)C1C(=O)OCCC)OCO3 (stereo unspecified),104%,65.7%,94.2%,101%,99.8%,,,84.7%,88.7%,101%,75.8%,110%,103%,81.4%,90.9%,90.7%,99.8%,
Cc1ccc2oc(=O)cc(-c3nc4ccc([N+](=O)[O-])cc4[nH]3)c2c1,59.7%,51.7%,62%,63%,43.7%,51.6%,55.6%,98.3%,31.3%,79.4%,70.6%,43.5%,63.9%,20.9%,39.6%,83%,30.9%,
COc1cc(Nc2ccnc3ccc(Br)cc23)cc(OC)c1OC,41.5%,40.2%,56.8%,37.6%,-7.03% (active),32.8%,36.6%,51.6%,62.5%,36.6%,38.2%,29.8%,,12.8%,32.1%,15.7%,30.4%,
Nc1c(C(=O)c2ccc(Br)cc2)sc2nc3c(cc12)CCCC3,90.7%,,108%,96.3%,70.9%,89.9%,98.7%,88%,105%,106%,108%,95.4%,109%,85.7%,96.4%,65.3%,94.6%,105%
NC(=O)c1noc(C(=O)c2ccccc2)c1N,99.7%,90.2%,92.5%,99.6%,72%,,97.3%,100%,89.4%,107%,90.4%,96.9%,112%,112%,95.1%,90.8%,99.4%,98.6%
